GluA2 TARP mod: modulators of GluA2-stargazin AMPA receptor complexes, primary screen, cell-based, membrane potential dye; Voltage-dependent calcium channel gamma-2 subunit (Mus musculus) + Glutamate receptor 2 …; HEK293 GluA2+stargazin, membrane potential dye (FDSS), glutamate EC50; hits were called plate by plate, in both directions; calls only at 30 µM; 40,000 compounds, 3.5% hits; AID 1259245, 2017;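 active = any of four per-well response measures lying three or more SD from its plate-wide compound average, in either direction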
GIRK2 activator: activators of NPY4-receptor-primed GIRK2 channels, summary, cell-based, HEK293, thallium flux; G protein-activated inward rectifier potassium channel 2 (Homo sapiens), P48051; HEK293 GIRK2/NPY4 cells, thallium flux fluorescence; activation (% efficacy), % for hits at 37.5 µM; 34,000 tested, under 10 active; AID 1259324, 2017;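 active = primary screen hit, no activity in plain HEK293 cells, and in GIRK2-only cells above 5% efficacy rising with concentration; inactive = the rest, including fluorescent compounds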;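 note: efficacy is normalized control-subtracted fluorescence 15 s after thallium addition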
Target sequence (P48051 whole entry, looked up): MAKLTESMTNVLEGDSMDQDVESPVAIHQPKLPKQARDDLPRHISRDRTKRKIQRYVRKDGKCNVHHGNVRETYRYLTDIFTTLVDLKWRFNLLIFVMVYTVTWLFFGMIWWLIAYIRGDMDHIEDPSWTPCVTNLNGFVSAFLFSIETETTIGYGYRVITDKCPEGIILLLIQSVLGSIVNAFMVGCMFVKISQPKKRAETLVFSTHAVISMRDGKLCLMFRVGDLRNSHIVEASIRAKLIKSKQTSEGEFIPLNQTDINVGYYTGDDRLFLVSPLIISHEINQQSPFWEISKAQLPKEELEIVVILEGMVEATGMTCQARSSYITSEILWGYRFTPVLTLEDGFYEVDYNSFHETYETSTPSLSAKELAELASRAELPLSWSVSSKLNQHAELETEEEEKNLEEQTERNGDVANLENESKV
Calls only; . = inactive; / = no result shown; + = active, no number; ! = a repeat was not active. This is one part of a sample in which hits are shown more often than they occur.

SMILES | GluA2 TARP mod | GIRK2 activator
O=S(=O)(c1ccccc1)c1nc(-c2ccccc2F)oc1NCC1CCCO1 (centres undefined) | . | .
COc1ccc(Nc2cc(C)nc(-n3cc([N+](=O)[O-])cn3)n2)cc1OC | . | .
CC(C)C(=O)Nc1ccc(S(=O)(=O)N(Cc2ccccn2)Cc2ccco2)cc1 | / | .
Cc1ccc(-n2nc3c(c2NC(=O)C(=O)NCCO)CSC3)c(C)c1 | . | .
CN(c1ccsc1C(=O)Nc1ccc2c(c1)OCCO2)S(=O)(=O)c1ccccc1 | +! | .
COc1ccc(-c2nnc(NC(=O)c3ccc(F)cc3)o2)cc1OC | . | .
COc1cccc(CNC(=O)Cn2c3ccccc3c3ncn(Cc4ccccc4)c(=O)c32)c1 | / | .
COc1ccc(-c2cc(CC(=O)N3CCc4ccccc4C3)no2)cc1OC | . | .
O=C(Nc1ccc2c(c1)N(C(=O)C1CC1)CC2)c1ccc(Cl)c(Cl)c1 | + | .
COCCN1CCC(CNC(=O)CCc2ccc(OC)cc2)CC1 | / | .
CCn1c(N2CCN(CC(=O)OCc3ccccc3)CC2)nc2c1c(=O)[nH]c(=O)n2C | . | /
COc1ccccc1-c1c(C)oc2cc(OC(=O)N3CCOCC3)ccc2c1=O | . | /
CS(=O)(=O)N1CCC(CNC(=O)C2CCCCC2)CC1 | + | .
COc1ccc(-c2ccc(C)c(NC(=O)c3ccccc3OC)c2)nn1 | + | .
COc1ccccc1-c1cc2c(=O)n(Cc3nc(-c4ccccc4C)no3)ccn2n1 | / | .
CC(=O)c1ccc(NC(=O)CN2C(=O)CC(c3ccccc3)=Nc3ccccc32)cc1 | . | .
COc1ccc(S(=O)(=O)N2CCN(Cc3nnnn3-c3ccccc3)CC2)cc1OC | . | .
CN(C1CCCC1)S(=O)(=O)c1ccc(C(=O)Nc2ccc3c(c2)OCO3)cc1 | . | /
Cc1ccc(Oc2ccc(N(C)C(=O)/C=C/c3ccccc3)cc2)nn1 | . | .
O=S(=O)(NCC(O)(c1ccco1)C1CC1)c1cccc(C(F)(F)F)c1 (centres undefined) | + | .
C=C(C)Cn1c(N/N=C/c2cccc(OC)c2O)nc2c1c(=O)n(C)c(=O)n2C | . | /
COc1ccc(C)c2sc(N(CCN3CCOCC3)C(=O)c3ccc(C)cc3)nc12 | . | /
Cc1cc(C)c(S(=O)(=O)N(C)c2c(C)cccc2C)cc1N(C)S(=O)(=O)c1ccccc1 | . | /
CC12CCC(C(=O)Nc3ccccc3-n3cccc3)(CC1=O)C2(C)C (centres undefined) | + | /
O=C(Nc1cccc(C(F)(F)F)c1)C1CCCN(C(=O)Nc2cccs2)C1 (centres undefined) | + | .
SMILES | GluA2 TARP mod | GIRK2 activator
O=C(c1ccco1)N1CCc2ccc(NS(=O)(=O)Cc3ccccc3)cc21 | . | .
COC(=O)c1c(NC(=O)Cc2ccc(F)cc2)sc2c1CCN(C(C)C)C2 | + | .
Cn1nnc2c(N3CCN(C(=O)c4ccccc4SC(F)F)CC3)ncnc21 | . | .
Brc1ccc(Cn2c(CN3CCCC3)nc3ccccc32)cc1 | . | /
CCOc1ccc2ccccc2c1C(=O)NCC(O)Cc1ccccc1 (centres undefined) | + | .
O=C(Nc1ccc(OC(F)(F)F)cc1)c1cccc(Oc2ncccn2)c1 | . | .
O=S(=O)(NCCNc1ccc(Nc2ccccn2)nn1)c1ccc(F)cc1 | . | .
Fc1cccc(Cl)c1Cn1c(CN2CCCC2)nc2ccccc21 | + | .
CCN(CC)CCSc1ccc(NC(=O)c2cccc(F)c2)nn1 | . | .
O=C(CSc1nc(=O)n(CCO)c2c1CCCC2)N1CCc2ccccc21 | . | .
Cc1onc(-c2ccccc2Cl)c1C(=O)N1CCC(c2ccsc2)CC1 | + | .
Cc1ccc(-n2ccnc2N2CCN(C(=O)CCCc3ccccc3)CC2)cc1 | + | .
CCn1nc(C(=O)N(CC2CCCO2)c2nc3cc(OC)ccc3s2)cc1C (centres undefined) | / | .
CSc1ccccc1NC(=O)c1ccc(=O)n(Cc2ccccc2F)c1 | . | .
COc1ccc(S(=O)(=O)Nc2nc(C(=O)NCCc3cccc(OC)c3)cs2)cc1 | . | .
CCn1c(C2CC(=O)N(C(C)(C)C)C2)nc2ccccc21 (centres undefined) | . | /
Cc1ccc(Cn2cc(C(=O)Nc3c(C)cccc3C)ccc2=O)cc1 | . | .
COc1ccccc1N1CC(C)Cn2c1nc1c2c(=O)n(Cc2cccc(C)c2)c(=O)n1C (centres undefined) | . | /
COc1cccc(CNC(=O)C(=O)Nc2ccc3c(c2)N(C(=O)C(C)C)CCC3)c1 | + | .
O=C(Nc1sc2c(c1C(=O)O)CCC2)c1cccc(Cl)c1 | + | /
O=C(Cc1ccc(NC(=O)CSc2ccc(F)cc2)cc1)NCC(F)(F)F | / | .
O=C(CS(=O)(=O)c1ccc(Cl)s1)Nc1cccc(C(F)(F)F)c1 | + | .
COc1cccc(C(=O)Nc2ccc3nc(C)n(-c4ccc(C)cc4)c(=O)c3c2)c1 | . | /
CC(C)CCN1C(=O)C(C)(C)COc2ccc(NC(=O)COc3ccccc3)cc21 | + | /
